Source: PubChem BioAssay (NCI)
Where “and” joins values, the source holds several entries; their conditions need not be identical. Equal entries are not always repeated. Compounds without any hit were thinned out: in the full panel of roughly 83,000, 20% have a hit.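 Cell lines were cultured in 96-well plates, exposed to a single compound concentration, and assessed for percent growth 48 hours later.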 Values without a mark were called inactive. Calls of active or inactive are those of the source. How the source made its calls: active means growth percent below 10; inactive means the rest.

System: MDA-MB-468 breast
Assay: NCI-60 one-dose screen, 48 h (100 = growth as untreated, 0 = no growth, -100 = all killed)
Details: 10 µM unless noted

Row | Structure (SMILES) | growth
1 | CC/C(=N\Nc1nc2ccccc2n1C)c1ccccn1 | -14.5% (active)
2 | CCCCCCNC(=O)Oc1ccc(/C(=C(\C)c2ccc(Cl)cc2)c2ccc(OCCCN(C)C)cc2)cc1 | 92%
3 | CCn1cc(C(=O)O)c(=O)c2cc(F)c(N3CCN(CC(=O)Nc4ccc(C(C)=O)cc4)CC3)cc21 | 108%
4 | CC(C)n1c2ccc(Br)cc2c2c3c(c4c5ccccc5ccc4c21)C(=O)NC3=O | 93.5%
5 | C=C(CNCCO)[C@@H]1CC[C@]2(CO)CC[C@]3(C)[C@H](CC[C@@H]4[C@@]5(C)CCC(N)C(C)(C)[C@@H]5CC[C@]43C)[C@@H]12 (stereo partly specified) | -40.9% (active)
6 | CCCCCCCC(C)NCCO (stereo unspecified) | 104%
7 | Cc1ccc(O)c(NC(=O)c2ccc(CNc3ccnc(C(F)(F)F)c3)cc2)c1 | 76.4%
8 | CNC(=O)c1cc(Oc2ccc3c(c2)sc2nc(-c4ccc(NC(=O)Nc5ccc(Cl)c(C(F)(F)F)c5)cc4)cn23)ccn1 | 93.9%
9 | CC[Si](CC)(CC)OC1[C@@H](O[Si](CC)(CC)CC)[C@@H](CNC(=O)NC)O[C@H]1n1cnc2c(NC(=O)Nc3ccccc3)ncnc21 (stereo partly specified) | 97.5%
10 | COc1ccc(OC)c2c1[nH]c(=O)c1c3ccccc3cn21 | -23.3% (active)
11 | C=C(C)[C@@H]1CC[C@]2(C(=O)ON)CC[C@]3(C)[C@H](CC[C@@H]4[C@@]5(C)C/C(=C/c6ccc(Br)cc6)C(=O)C(C)(C)[C@@H]5CC[C@]43C)[C@@H]12 | 73.2%
12 | COc1ccc(/C=C/C(=O)c2nnn(-c3ccc(C(=O)O)cc3)c2C)cc1OC | 84.6%
13 | COC(=O)c1ccccc1N(C)C | 107%
14 | COc1cc(Nc2nc(N[C@H]3CCCC[C@@H]3N)nc3cc[nH]c(=O)c23)cc(OC)c1 | -24.5% (active)
15 | O=C(/C=C/c1c[nH]c2ccccc12)c1ccc(O)c(CN2CCN(c3ccc(F)cc3)CC2)c1 | 97.4%
16 | NC(=O)c1c(NC(=O)c2ccccc2)sc2c1CCC(=O)C2 | -5.34% (active)
17 | Ic1ccc(Nc2nc3nonc3nc2Nc2ccc(I)cc2)cc1 | -4.36% (active)
18 | O=C(N/N=C/c1ccccc1SSc1ccccc1/C=N/NC(=O)c1ccccc1)c1ccccc1 | 51.9%
19 | CCCCN1CCCC[C@@H]1C(=O)N[C@H](C(=O)N(C)[C@H](CCc1nc(C(=O)N[C@@H](Cc2ccccc2)C[C@H](C)C(=O)OC)cs1)C(C)C)C(C)C | 22.3%
20 | Cc1ccc(-c2nc(N3CCN(C(=O)c4ccc(OC(F)(F)F)cc4)CC3)c3ccccc3n2)cc1 | 93.8%
21 | CN(C)CCCN(CCC1CCCCC1)CCC1CCCCC1 | -35.4% (active)

Row | Structure (SMILES) | growth
22 | O=C(Nc1cccc(-n2cc(-c3ccncc3)c(-c3cc(O)cc(Cl)c3)n2)c1)c1ccc(N2CCOCC2)c(C(F)(F)F)c1 | 26%
23 | Nc1ccc2c(c1)C(=O)NC2=O | 75.4%
24 | CCOC(=O)c1csc(NC(=O)CSc2nc3sc4c(c3c(=O)n2-c2ccc(Cl)cc2)CCCC4)n1 | 102%
25 | O=C(c1cccc(Br)c1)N1CCN(c2ccnc3cc(Cl)ccc23)CC1 | 66%
26 | Cn1cc(-c2csc(-c3ccc(Cl)cc3)n2)c2cccnc21 | -69.1% [100 µM] (active)
27 | CCOC(=O)c1cccc(NC2=C(Cl)C(=O)C(C)=C(C)C2=O)c1 | -20.6% (active)
28 | CCOC(=O)c1cc2c(n1Cc1cccc(OC)c1)-c1oncc1CC2 | -2.28% (active)
29 | COc1cc(C2C3=C(COC3=O)Nc3cc4c(cc32)CCC4)cc2c1OCO2 (stereo unspecified) | -8.49% (active)
30 | O=C1Cc2cc(CCN3CCN(c4nsc5ccccc45)CC3)c(Cl)cc2N1 | 49.1%
31 | COC1=C(C)C(=O)N2[C@@H]1[C@H](c1ccccc1)OC21C=CC(=O)C=C1 | -20.4% (active)
32 | O=Cc1ccccc1C(=O)O | -6.83% (active)
33 | O=[N+]([O-])c1ccc2[nH]cc(-c3c4ccccc4cc4[nH]c5ccc([N+](=O)[O-])cc5c34)c2c1 | 23.9%
34 | Cc1cc(CC(C)CC(C)(C)C)n(O)c(=O)c1 (stereo unspecified) (tested in a mixture with another compound) | -7.41% (active)
35 | COc1nc2c(c(=O)n1C)N=C1c3ccccc3C(=O)C1C(c1ccccc1)N2 (stereo unspecified) | 82.5%
36 | CC/C=C\C[C@H](O)C/C=C1/C(=O)C=C[C@@H]1C/C=C\CCCC(=O)OC(C)C | -17% (active)
37 | CC(=O)CC(c1cccs1)c1c(-c2ccccc2)[nH]c2ccccc12 (stereo unspecified) | 100%
38 | CC(=O)N1c2ccccc2NC2=C(C(=O)N(Cc3ccccc3)C2(C)C)C1c1ccco1 (stereo unspecified) | -1.86% (active)
39 | COc1ccc(-c2nnc3c4[nH]cnc4ncn23)c(OC)c1 | -16.2% (active)
40 | Clc1cccc(Nc2ncnc3ccc(-c4cnc5[nH]ccc5c4)cc23)c1 | -16.9% (active)
41 | Clc1cccc(Cl)c1C(Nc1nc2ccccc2s1)Nc1nc2ccccc2s1 | 72.3%
42 | CC1(C)[C@@H](O)CC[C@]2(C)[C@H]3CC[C@@H]4[C@H]5[C@H](C(=O)/C=C\c6ccc([N+](=O)[O-])cc6)CC[C@]5(O)CC[C@@]4(C)[C@]3(C)CC[C@@H]12 | 36.2%

Row | Structure (SMILES) | growth
43 | c1cc[n+](Cc2ccnc3ccccc23)cc1 | 126%
44 | NCc1c(O)ccc2ccccc12 | 93.9%
45 | COc1ccc(C2C3=C(COC3=O)N(CCO)c3cc4c(cc32)CCC4)cc1OC (stereo unspecified) | -17.1% (active)
46 | O=S(=O)(NCCNc1nccc(-n2cnc3ccccc32)n1)c1ccc(Cl)cc1 | 101%
47 | CC(C)n1c(/C=C/[C@@H](O)C[C@@H](O)CC(=O)O)c(-c2ccc(F)cc2)c2ccccc21 | 81.7%
48 | COc1ccc2c(c1)/C(=C\c1c[nH]c3ccc(F)cc13)C(=O)N2 | 2.93% (active)
49 | CC1CCC2(OC1)OC1CC3C4CC=C5CC(O)CCC5(C)C4CCC3(C)C1C2C (stereo unspecified) | 89.4%
50 | O=C(CN(C(=O)Cn1c(=O)n2nnnc2c2ccccc21)c1ccccc1C(F)(F)F)Nc1ccc(C(F)(F)F)cc1 | 108%
51 | COc1ccc(CCN2C(=O)CCC3=C2CCCC3=O)cc1OC | 105%
52 | COCC[C@H]1CCC/C=C/[C@@H]2C[C@H](O)C[C@H]2[C@H](O)/C=C/C(=O)O1 | -50.7% (active)
53 | Cc1ncsc1CCO | 99.2% and 107%
54 | CCN(CC)Cc1cc(Nc2cc(C(F)(F)F)c(C#N)c3nc4ccccc4n23)ccc1O | -0.969% (active)
55 | c1ccc(-c2nc(Nc3nccnn3)c3ccccc3n2)cc1 | 83.5%
56 | Nc1nc(N)c(C=Nc2ccc(Br)cc2)c(Nc2ccc(Br)cc2)n1 | 109%
57 | C[n+]1cccc(CC(=O)NO)c1 | 88.3%
58 | CCCCCCCCCCCCCCCCNC(=O)Nc1ccc(C)c(NC(=O)NCCCCCCCCCCCCCCCC)c1 | 101%
59 | Cc1cnc(C(=O)NNc2nc3sc4c(c3c(=O)[nH]2)C(C)CCC4)cn1 (stereo unspecified) | -10.4% (active)
60 | CC(=O)Oc1ccc(C)cc1C | 112%
61 | COc1ccc(-c2cc(-c3ccccc3)nc(NCCNc3ccnc4cc(Cl)ccc34)n2)cc1 | -73.7% (active)
62 | CN1CCN(CCCOc2ccc3ncnc(Nc4ccc(OCc5cccc(F)c5)c(Cl)c4)c3c2)CC1 | -63.1% (active)
63 | COc1c(O)cc2oc3cc(O)c(CC=C(C)C)c(O)c3c(=O)c2c1C/C=C(\C)CCC=C(C)C | 82.1%

Row | Structure (SMILES) | growth
64 | CCCCCCCCCCC(C)Br (stereo unspecified) | 111%
65 | C#CCNC(=S)N/N=C(\C)c1ccccn1 | -31.4% (active)
66 | N=c1n(Cc2ccccc2)c(N)cc(=O)n1Cc1ccccc1 | 83.3%
67 | Cc1ccc(S(=O)(=O)OC[C@@]2(C)CC[C@]3(C)CC[C@]4(C)C(=C3C2)C=C[C@@H]2[C@@]3(C)CCCNC(C)(C)[C@@H]3CC[C@]24C)cc1 | -88.5% (active)
68 | CO[C@@]12C=C[C@@]34CCC(=O)N3c3ccccc3[C@@H](O1)C4C2 | 108%
69 | O=C1Nc2cc(-c3cccc([N+](=O)[O-])c3)ccc2/C1=C/c1ccc[nH]1 | -7.17% (active)
70 | CO[C@@H]1[C@H](N(C)C(=O)c2ccccc2)C[C@@H]2O[C@]1(C)n1c3ccccc3c3c4c(c5c6ccccc6n2c5c31)C(=O)NC4=O | -12.7% (active)
71 | CN1C(=O)NC(c2ccc3c(c2)OCO3)C=C1c1ccccc1 (stereo unspecified) | 98.2%
72 | CC(C)C[C@@H]1N[C@@]2(C(=O)Nc3ccccc32)[C@@H](c2ccc(F)cc2)[C@@H]1C(=O)c1ccc(O)cc1 | 102%
73 | O=C(NC1CC1)c1cc2n(n1)CC(c1ccccc1)N2 (stereo unspecified) | 98.5%
74 | O=C(O)c1cn(C2CC2)c2cc(N3CCN(Cc4c(O)ccc5ccccc45)CC3)c(F)cc2c1=O | 35.1%
75 | O=C1/C(=C\c2ccc(Cl)cc2)CN(C(=O)c2ccccc2)C/C1=C\c1ccc(Cl)cc1 | -17.7% (active)
76 | CCc1ccccc1-n1c(N)c(C#N)c(-c2ccc(N(C)C)cc2)c(C#N)c1=O | 116%
77 | COc1c(CNC(=O)CCl)cc2[nH]c(C)cc2c1CNC(=O)CCl | 53.4%
78 | CCOC(=O)Nc1ccc(-c2nc(-c3cccc(O)c3)c(-c3ccnc(Br)c3)[nH]2)cc1 | 10.7%
79 | O=C(NCCNC(=O)c1cc(S(=O)(=O)NCCc2ccccc2)c(O)c(O)c1O)c1cc(S(=O)(=O)NCCc2ccccc2)c(O)c(O)c1O | 83.2%
80 | CCN(CC)CCCNC(=O)c1ccc(N)cc1 | 86.2%
81 | CCc1nc2cc(/C=C/C(=O)NO)c(F)cc2c(=O)n1CCc1ccccc1 | -32.9% (active)
